Experimental data from the supplement of paper PMC13380429.

What follows are molecules tested on Vero E6 infected with SARS-CoV-2 (assay: inhibition of SARS-CoV-2 cytopathic effect; higher = more antiviral protection, active = above 15). Details: 10000 nM; 48 h.
With `CO[C@H]1C[C@@H]2CC[C@@H](C)[C@@](O)(O2)C(=O)C(=O)N2CCCC[C@H]2C(=O)O[C@H]([C@H](C)C[C@@H]2CC[C@@H](O)[C@H](OC)C2)CC(=O)[C@H](C)/C=C(\C)[C@@H](O)[C@@H](OC)C(=O)[C@H](C)C[C@H](C)/C=C/C=C/C=C/1C` [sirolimus] the “inhibition of SARS-CoV-2 cytopathic effect” value (from here on “inhibition”) was -0.88% (inactive).
`Cl/C=C\C[N+]12CN3CN(CN(C3)C1)C2` [1-((Z)-3-chloroallyl)-1,3,5,7-tetraazaadamantan-1-ium] was tested, and the “inhibition” value was 5.36% (inactive).
With `Nc1nc2cc(-c3ccc4ncc(C(=O)N5CCOCC5)n4c3)ccc2o1` the “inhibition” value was -2.33% (inactive).
With `C[C@@H](O)[C@H]1C(=O)N2C(C(=O)O)=C(S[C@@H]3CN[C@H](C(=O)N(C)C)C3)[C@H](C)[C@H]12` [meropenem] the “inhibition” value was -0.92% (inactive).
In the case of `CC(C)=CCC/C(C)=C/CC/C(C)=C/CC[C@]1(C)CCc2cc(O)cc(C)c2O1` [delta-tocotrienol], the “inhibition” value is reported as 2.88% (inactive).
For `Cc1cccc(/C=N/Nc2cc(N3CCOCC3)n3nc(-c4ccncc4)cc3n2)c1`, the “inhibition” value was 13.2% (inactive).
In the case of `CN1CCN(CCCN2c3ccccc3Sc3ccc(S(=O)(=O)N(C)C)cc32)CC1` [thioproperazine], the “inhibition” value is reported as 1.7% (inactive).
For `CN1CCN(C(=O)c2nc3ccc(Cl)cc3[nH]2)CC1`, the “inhibition” value was 1.76% (inactive).
For `Cc1cc(C(=O)Nc2nc3cccc(Cl)c3n2[C@@H]2CCCCN(C(=O)/C=C/CN(C)C)C2)ccn1`, the “inhibition” value was 10.4% (inactive).
In the case of `COc1ccc(COc2cc3oc(=O)c4cc(C(C)O)ccc4c3cc2OC)cc1` (stereo not given) [palomid-529], the “inhibition” value is reported as 1.22% (inactive).
For `O=C1NC(=O)/C(=C/c2ccc3nccc(-c4ccncc4)c3c2)S1`, the “inhibition” value was -1.1% (inactive).
In the case of `NCCCCN` [putrescine], the “inhibition” value is reported as 0.82% (inactive).
`N=C(N)NS(=O)(=O)c1ccc(N)cc1` [sulfaguanidine] was tested, and the “inhibition” value was 1.22% (inactive).
For `C=CC(=O)Nc1cc(Nc2nccc(-c3c[nH]c4ccccc34)n2)c(OC)cc1N(C)CCN(C)C`, the “inhibition” value was -12.3% (inactive).
`CC(=O)OCC(=O)[C@@]1(O)[C@@H](C)C[C@H]2[C@@H]3CCC4=CC(=O)C=C[C@]4(C)[C@@]3(F)[C@@H](O)C[C@@]21C` [betamethasone-acetate] was tested, and the “inhibition” value was -0.935% (inactive).
With `Nc1nc(OCc2ccccc2)c2nc[nH]c2n1` [O6-benzylguanine] the “inhibition” value was -1.55% (inactive).
`CC(C)C[C@H](NC(=O)[C@@H](COC(C)(C)C)NC(=O)[C@H](Cc1ccc(O)cc1)NC(=O)[C@H](CO)NC(=O)[C@H](Cc1c[nH]c2ccccc12)NC(=O)[C@H](Cc1cnc[nH]1)NC(=O)[C@@H]1CCC(=O)N1)C(=O)N[C@@H](CCCNC(=N)N)C(=O)N1CCC[C@H]1C(=O)NNC(N)=O` [goserelin-acetate] was tested, and the “inhibition” value was 5.2% (inactive).
With `CS(=O)(=O)c1ccc(-c2cnc(N)c(C(=O)Nc3ccccc3)n2)cc1` the “inhibition” value was 2.65% (inactive).
With `CO[C@@H](C)Cn1c(=O)n(C)c2cnc3ccc(-c4cncc(C(C)(C)O)c4)cc3c21` the “inhibition” value was -17.6% (inactive).
For `C[C@H](Nc1cc2c(-c3ccc4c(c3)OCO4)noc2cn1)c1ccccc1`, the “inhibition” value was -1.26% (inactive).
In the case of `CCC(Cc1c(I)cc(I)c(N)c1I)C(=O)O` (stereo not given) [iopanic-acid], the “inhibition” value is reported as 2.12% (inactive).
For `Cc1cc(C(C)(C)C)c(O)c(C)c1CC1=NCCN1` [oxymetazoline], the “inhibition” value was 0.31% (inactive).
For `CC(C)NC[C@@H](O)COc1ccc(CC(N)=O)cc1` (racemic) [atenolol-(+/-)], the “inhibition” value was -0.8% (inactive).
`COC(=O)/C=C/c1cccc(N(Cc2ccc(-c3ccc(N(C)C)cc3)cc2)C(=O)C2CCCCC2)c1` [fexaramine] was tested, and the “inhibition” value was 1.78% (inactive).
For `N[C@@H](Cc1ccc(O)cc1)C(=O)NCC(=O)NCC(=O)O`, the “inhibition” value was 0.4% (inactive).
With `CSc1ccc2c(c1)[C@H](N1CCN(C)CC1)Cc1ccccc1S2` (racemic) [metitepine] the “inhibition” value was 16.2% (active).
In the case of `Cc1ccccc1-c1cc(N2CCN(C)CC2)ncc1N(C)C(=O)C(C)(C)c1cc(C(F)(F)F)cc(C(F)(F)F)c1` [netupitant], the “inhibition” value is reported as 8.28% (inactive).
For `COc1ccc2cc(-c3nc(-c4ccc([S+](C)[O-])cc4)[nH]c3-c3ccncc3)ccc2c1` (stereo not given) [tie2-kinase-inhibitor], the “inhibition” value was 9.27% (inactive).
For `COc1cc2c(Oc3ccc(NC(=O)C4(C(=O)Nc5ccc(F)cc5)CC4)cc3F)ccnc2cc1OCCCN1CCOCC1` [foretinib], the “inhibition” value was -22.4% (inactive).
With `CCC(=O)O[C@H]1[C@H](O[C@@H]2[C@@H](C)[C@H](O[C@H]3C[C@@](C)(OC)[C@@H](O)[C@H](C)O3)[C@@H](C)C(=O)O[C@H](CC)[C@@](C)(O)[C@H](O)[C@@H](C)C(=O)[C@H](C)C[C@@]2(C)O)O[C@H](C)C[C@@H]1N(C)C` [erythromycin-estolate] the “inhibition” value was -0.99% (inactive).
In the case of `O=C(/C=C/c1ccc(O)cc1)c1ccc(O)cc1O` [isoliquiritigenin], the “inhibition” value is reported as 10.8% (inactive).
With `NS(=O)(=O)c1cc2c(cc1Cl)NC(C(Cl)Cl)NS2(=O)=O` (stereo not given) [trichlormethiazide] the “inhibition” value was -8.52% (inactive).
`O=C(O)c1cc(N2N=C(C(F)(F)F)/C(=C/c3ccc(-c4ccccc4)o3)C2=O)ccc1Cl` was tested, and the “inhibition” value was 3.69% (inactive).
In the case of `CC[C@H](CO)Nc1nc(Nc2cccc(-c3ccccn3)c2)c2ncn(C(C)C)c2n1`, the “inhibition” value is reported as -7.74% (inactive).
In the case of `Cc1ccc(OCCSc2ncccn2)c(Br)c1`, the “inhibition” value is reported as -1.49% (inactive).
In the case of `C/C(O)=C(\C#N)C(=O)Nc1cc(Br)ccc1Br`, the “inhibition” value is reported as 1.5% (inactive).
In the case of `Cc1cc(=O)n(-c2ccccc2)n1C` [phenazone], the “inhibition” value is reported as 0.53% (inactive).
In the case of `C=CCN1CC[C@]23c4c5ccc(O)c4O[C@H]2/C(=N/NC(=O)c2ccccc2)CC[C@@]3(O)[C@H]1C5` [naloxone-benzoylhydrazone], the “inhibition” value is reported as 0.69% (inactive).
With `O=[N+]([O-])C(Br)(CO)CO` [bronopol] the “inhibition” value was -1.05% (inactive).
`C=CCOc1ccccc1OCC(O)CNC(C)C` (stereo not given) [oxprenolol] was tested, and the “inhibition” value was -0.79% (inactive).
